Measurements: PubChem BioAssay AID1159580 (chemical genetic matrix, 2015)
The campaign covered roughly 5,500 compounds. About 2,000 (36%) were called active. Inconclusive results (about 18%) are left out. The list shows a part of the results. Values without a mark were called inactive. No stated cut-off is given here; in the data, active means normalized growth mostly below about 0.91 (no sharp cut-off); inconclusive means no clear call, values can overlap the other calls; inactive means mostly above about 0.92.

Test: chemical genetic growth profiling, strain panel (AID 1159580);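 further: tested at 20 µM; growth read once vehicle control cultures reached saturation at 30 °C; 1 = growth at the plate median or of vehicle wells; lower values mean less growth of the strain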
Settings: growth OD
[1] = S. cerevisiae deletion strains, locus YDL101C, strain DUN1, active compounds read low
[2] = S. cerevisiae deletion strains, locus YHR030C, strain SLT2, active compounds read low

Nc1ccccc1C(=O)N/N=C\c1cc(Br)ccc1O
normalized growth (S. cerevisiae deletion strains, locus YAR019C, strain CDC15, active compounds read low): 0.985 | normalized growth (S. cerevisiae deletion strains, locus YBL105C, strain PKC1, active compounds read low): 0.984 | normalized growth (S. cerevisiae deletion strains, locus YBR135W, strain CKS1, active compounds read low): 0.981 | normalized growth (S. cerevisiae deletion strains, locus YBR136W, strain MEC1, active compounds read low): 0.982 | normalized growth (S. cerevisiae deletion strains, locus YBR160W, strain CDC28, active compounds read low): 0.989 | normalized growth (S. cerevisiae deletion strains, locus YDL017W, strain CDC7, active compounds read low): 0.98 | normalized growth (S. cerevisiae deletion strains, locus YDL028C, strain MPS1, active compounds read low): 0.976 | normalized growth [1]: 0.984 | normalized growth (S. cerevisiae deletion strains, locus YDL108W, strain KIN28, active compounds read low): 0.982 | normalized growth (S. cerevisiae deletion strains, locus YDL132W, strain cdc53, active compounds read low): 0.97 | normalized growth (S. cerevisiae deletion strains, locus YDL214C, strain PRR2, active compounds read low): 0.972 | normalized growth (S. cerevisiae deletion strains, locus YDR052C, strain DBF4, active compounds read low): 0.99 | normalized growth (S. cerevisiae deletion strains, locus YDR054C, strain cdc34, active compounds read low): 0.97 | normalized growth (S. cerevisiae deletion strains, locus YDR226W, strain ADK1, active compounds read low): 0.96 | normalized growth (S. cerevisiae deletion strains, locus YDR477W, strain SNF1, active compounds read low): 0.961 | normalized growth (S. cerevisiae deletion strains, locus YER123W, strain YCK3, active compounds read low): 0.877 | normalized growth (S. cerevisiae deletion strains, locus YER133W, strain GLC7, active compounds read low): 0.979 | normalized growth (S. cerevisiae deletion strains, locus YFL009W, strain cdc4, active compounds read low): 0.965 | normalized growth (S. cerevisiae deletion strains, locus YFL029C, strain CAK1, active compounds read low): 0.971 | normalized growth (S. cerevisiae deletion strains, locus YFR003C, strain YPI1, active compounds read low): 0.974 | normalized growth (S. cerevisiae deletion strains, locus YFR019W, strain FAB1, active compounds read low): 0.985 | normalized growth (S. cerevisiae deletion strains, locus YFR028C, strain CDC14, active compounds read low): 0.985 | normalized growth (S. cerevisiae deletion strains, locus YGR040W, strain KSS1, active compounds read low): 0.982 | normalized growth (S. cerevisiae deletion strains, locus YGR052W, strain FMP48, active compounds read low): 0.925 | normalized growth (S. cerevisiae deletion strains, locus YGR092W, strain DBF2, active compounds read low): 0.452 (active) | normalized growth [2]: 0.855 | normalized growth (S. cerevisiae deletion strains, locus YHR079C, strain IRE1, active compounds read low): 0.828 | normalized growth (S. cerevisiae deletion strains, locus YHR082C, strain KSP1, active compounds read low): 1.02 | normalized growth (S. cerevisiae deletion strains, locus YHR205W, strain SCH9, active compounds read low): 0.866 | normalized growth (S. cerevisiae deletion strains, locus YIL147C, strain SLN1, active compounds read low): 0.981 | normalized growth (S. cerevisiae deletion strains, locus YJL095W, strain BCK1, active compounds read low): 0.798 | normalized growth (S. cerevisiae deletion strains, locus YJL128C, strain PBS2, active compounds read low): 0.933 | normalized growth (S. cerevisiae deletion strains, locus YJL157C, strain FAR1, active compounds read low): 0.947 | normalized growth (S. cerevisiae deletion strains, locus YJR016C, strain ILV3, active compounds read low): 0.976 | normalized growth (S. cerevisiae deletion strains, locus YJR066W, strain TOR1 (second series), active compounds read low): 0.903 | normalized growth (S. cerevisiae deletion strains, locus YJR066W, strain TOR1, active compounds read low): 0.976 | normalized growth (S. cerevisiae deletion strains, locus YKL048C, strain ELM1, active compounds read low): 0.928 | normalized growth (S. cerevisiae deletion strains, locus YKL067W, strain YNK1, active compounds read low): 0.948 | normalized growth (S. cerevisiae deletion strains, locus YKL101W, strain HSL1, active compounds read low): 0.901 | normalized growth (S. cerevisiae deletion strains, locus YKL193C, strain SDS22, active compounds read low): 0.976 | normalized growth (S. cerevisiae deletion strains, locus YKL203C, strain TOR2, active compounds read low): 1.02 | normalized growth (S. cerevisiae deletion strains, locus YLR113W, strain HOG1, active compounds read low): 0.784 (active) | normalized growth (S. cerevisiae deletion strains, locus YLR133W, strain CKI1, active compounds read low): 0.927 | normalized growth (S. cerevisiae deletion strains, locus YLR403W, strain SFP1, active compounds read low): 0.88 | normalized growth (S. cerevisiae deletion strains, locus YML070W, strain DAK1, active compounds read low): 0.901 | normalized growth (S. cerevisiae deletion strains, locus YMR001C, strain CDC5, active compounds read low): 0.986 | normalized growth (S. cerevisiae deletion strains, locus YMR205C, strain PFK2 (second series), active compounds read low): 0.939 | normalized growth (S. cerevisiae deletion strains, locus YMR277W, strain FCP1, active compounds read low): 0.976 | normalized growth (S. cerevisiae deletion strains, locus YNL006W, strain LST8, active compounds read low): 0.995 | normalized growth (S. cerevisiae deletion strains, locus YNL020C, strain ARK1, active compounds read low): 0.929 | normalized growth (S. cerevisiae deletion strains, locus YNL161W, strain CBK1, active compounds read low): 0.979 | normalized growth (S. cerevisiae deletion strains, locus YNL183C, strain NPR1, active compounds read low): 0.958 | normalized growth (S. cerevisiae deletion strains, locus YNL207W, strain RIO2, active compounds read low): 0.979 | normalized growth (S. cerevisiae deletion strains, locus YNL222W, strain SSU72, active compounds read low): 0.981 | normalized growth (S. cerevisiae deletion strains, locus YNL307C, strain MCK1 (second series), active compounds read low): 0.871 | normalized growth (S. cerevisiae deletion strains, locus YOL078W, strain AVO1, active compounds read low): 0.984 | normalized growth (S. cerevisiae deletion strains, locus YOL136C, strain PFK27, active compounds read low): 0.898 | normalized growth (S. cerevisiae deletion strains, locus YOR061W, strain CKA2, active compounds read low): 0.922 | normalized growth (S. cerevisiae deletion strains, locus YOR119C, strain RIO1, active compounds read low): 1.08 | normalized growth (S. cerevisiae deletion strains, locus YOR231W, strain MKK1, active compounds read low): 0.871 | normalized growth (S. cerevisiae deletion strains, locus YOR329C, strain SCD5, active compounds read low): 0.98 | normalized growth (S. cerevisiae deletion strains, locus YPL031C, strain PHO85, active compounds read low): 0.95 | normalized growth (S. cerevisiae deletion strains, locus YPL153C, strain RAD53, active compounds read low): 0.927 | normalized growth (S. cerevisiae deletion strains, locus YPL204W, strain HRR25, active compounds read low): 0.947 | normalized growth (S. cerevisiae deletion strains, locus YPL209C, strain IPL1, active compounds read low): 0.985 | normalized growth (S. cerevisiae deletion strains, locus YPL256C, strain CLN2, active compounds read low): 0.779 (active) | normalized growth (S. cerevisiae deletion strains, locus YPR025C, strain CCL1, active compounds read low): 0.979 | normalized growth (S. cerevisiae deletion strains, locus YPR106W, strain ISR1, active compounds read low): 0.968 | normalized growth (S. cerevisiae deletion strains, locus YPR111W, strain DBF20, active compounds read low): 0.969 | normalized growth (S. cerevisiae deletion strains, strain NNK1, active compounds read low): 0.988 | normalized growth (S. cerevisiae deletion strains, strain TSCII, active compounds read low): 0.99

O=C(N/N=C\c1c(O)ccc2ccccc12)N/N=C\c1c(O)ccc2ccccc12
normalized growth (S. cerevisiae deletion strains, locus YAL013W, strain DEP1, active compounds read low): 0.996 | normalized growth (S. cerevisiae deletion strains, locus YBR229C, strain ROT2, active compounds read low): 0.975 | normalized growth [1]: 1.02 | normalized growth (S. cerevisiae deletion strains, locus YDL134C, strain PPH21, active compounds read low): 0.94 | normalized growth (S. cerevisiae deletion strains, locus YDR150W, strain NUM1, active compounds read low): 0.908 | normalized growth (S. cerevisiae deletion strains, locus YEL061C, strain CIN8, active compounds read low): 0.962 | normalized growth (S. cerevisiae deletion strains, locus YGR078C, strain PAC10, active compounds read low): 1.01 | normalized growth [2]: 0.875 | normalized growth (S. cerevisiae deletion strains, locus YHR087W, strain rtc3, active compounds read low): 0.989 | normalized growth (S. cerevisiae deletion strains, locus YJL187C, strain SWE1, active compounds read low): 0.994 | normalized growth (S. cerevisiae deletion strains, locus YJR043C, strain POL32, active compounds read low): 0.988 | normalized growth (S. cerevisiae deletion strains, locus YJR075W, strain HOC1, active compounds read low): 1.07 | normalized growth (S. cerevisiae deletion strains, locus YKL190W, strain CNB1, active compounds read low): 1.01 | normalized growth (S. cerevisiae deletion strains, locus YLR039C, strain RIC1, active compounds read low): 1.03 | normalized growth (S. cerevisiae deletion strains, locus YLR058C, strain SHM2 (second series), active compounds read low): 0.992 | normalized growth (S. cerevisiae deletion strains, locus YLR085C, strain ARP6, active compounds read low): 0.899 | normalized growth (S. cerevisiae deletion strains, locus YLR262C, strain YPT6, active compounds read low): 0.953 | normalized growth (S. cerevisiae deletion strains, locus YML094W, strain GIM5, active compounds read low): 0.924 | normalized growth (S. cerevisiae deletion strains, locus YMR219W, strain ESC1, active compounds read low): 1.02 | normalized growth (S. cerevisiae deletion strains, locus YMR263W, strain SAP30, active compounds read low): 0.928 | normalized growth (S. cerevisiae deletion strains, locus YMR307W, strain GAS1, active compounds read low): 1.09 | normalized growth (S. cerevisiae deletion strains, locus YNL153C, strain GIM3, active compounds read low): 0.951 | normalized growth (S. cerevisiae deletion strains, locus YNL298W, strain CLA4 (second series), active compounds read low): 0.879 | normalized growth (S. cerevisiae deletion strains, locus YNL322C, strain KRE1, active compounds read low): 1.02 | normalized growth (S. cerevisiae deletion strains, locus YNR030W, strain Alg12, active compounds read low): 0.928 | normalized growth (S. cerevisiae deletion strains, locus YOL006C, strain TOP1, active compounds read low): 0.888 | normalized growth (S. cerevisiae deletion strains, locus YPL055C, strain LGE1, active compounds read low): 1.01 | normalized growth (S. cerevisiae deletion strains, locus YPL241C, strain CIN2, active compounds read low): 0.939 | normalized growth (S. cerevisiae deletion strains, locus YPR135W, strain CTF4, active compounds read low): 0.968 | normalized growth (S. cerevisiae strains, strain wild type, active compounds read low): 0.994
